Shown are actives, neighbours in structure and some others; about 31% of the full set was active somewhere.
PLAP activator = PLAP enzyme activators, biochemical, luminescence, HTS | purified PLAP enzyme, luminescent substrate read-out; stronger effect = higher value | activation fold at 20 µM | 1.2% of 96,000 active | AID 696, 2007; in the data active means activation fold above about 2
Target sequence (P05187 whole entry, looked up): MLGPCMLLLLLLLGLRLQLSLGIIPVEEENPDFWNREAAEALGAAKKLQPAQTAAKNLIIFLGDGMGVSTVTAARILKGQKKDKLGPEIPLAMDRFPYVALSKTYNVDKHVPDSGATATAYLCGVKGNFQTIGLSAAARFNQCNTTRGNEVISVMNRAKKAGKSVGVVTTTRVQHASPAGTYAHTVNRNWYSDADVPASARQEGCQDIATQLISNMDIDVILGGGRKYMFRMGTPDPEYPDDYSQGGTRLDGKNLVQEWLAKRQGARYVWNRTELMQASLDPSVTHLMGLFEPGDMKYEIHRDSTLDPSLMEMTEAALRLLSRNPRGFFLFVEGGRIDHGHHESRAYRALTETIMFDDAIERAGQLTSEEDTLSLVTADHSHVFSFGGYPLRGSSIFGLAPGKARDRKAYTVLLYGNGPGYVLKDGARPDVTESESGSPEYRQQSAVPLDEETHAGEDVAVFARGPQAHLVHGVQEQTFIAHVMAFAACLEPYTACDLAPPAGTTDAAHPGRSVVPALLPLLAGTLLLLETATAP
CYP2C9 activ = human CYP2C9 activators, primary screen, biochemical, luminescence; Cytochrome P450 2C9 (Homo sapiens), P11712; recombinant CYP2C9, luciferin-H conversion; stronger effect = higher value; factor 1 = untreated enzyme, 0 = blocked; activation factor at 5 µM; 1.4% of 96,000 active; AID 1024, 2008;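 active means activation factor of 2 or more for CYP2C9 at a 5 µM dose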;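 further: 0 = sulfaphenazole-blocked wells and 1 = vehicle-only wells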
CYP2C19 act = human CYP2C19 activators, primary screen, biochemical, luminescence; Cytochrome P450 2C19 (Homo sapiens), P33261; recombinant CYP2C19, luciferin-H EGE luminescence; stronger effect = higher value; 0 = fully inhibited enzyme, 1 = untreated enzyme; activation factor at 5 µM; 96,000 tested, under 10 active;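 active means activation factor of at least 2 at 5 µM in the primary screen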;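 further: 0 = wells with 2.5 mM tranylcypromine and 1 = vehicle-only wells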
CYP2C19 inh = blockers of cytochrome P450 2C19 activity – biochemical, luminescence, ADME assay, primary screen. AID 778, 2007. CYP2C19 Supersomes, luciferin-H EGE luminescence, 30 min. inhibition, % at 5 µM. 21% of 96,000 active;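 active means CYP2C19 inhibition above a set limit at 5 µM in the primary screen, cut at about 50% in these data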;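 further: plate controls were negative control wells for no effect and 2.5 mM tranylcypromine positive control for full effect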
CYP2C9 inh = blockers of cytochrome P450 2C9 activity – biochemical, luminescence, ADME assay, primary screen; AID 777, 2007; CYP2C9 Supersomes, luciferin-H conversion; 20% of 96,000 active; inhibition, % at 5 µM; P11712;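 active means blocking of liver enzyme CYP2C9 beyond about 50% at 5 µM, limit read from the data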
An asterisk follows results filed as active.

SMILES	PLAP activator	CYP2C9 activ	CYP2C19 act	CYP2C19 inh	CYP2C9 inh
COc1ccc(CCNC(=O)CN(c2ccccc2OC)S(C)(=O)=O)cc1OC	1.1	0.6	0.6	39.9	42.4
O=C1c2ccccc2NC(c2ccc(O)cc2)N1Cc1ccco1 (stereo not given)	1.1	0.4	0.8	19.5	60.0*
CCN(CC)CCOc1ncnc2c1oc1ccccc12	1	0.6	0.3	65.9*	43.0
O=C(N/N=C/c1ccc(Cl)cc1)Nc1ccccc1	1	0.9	1	-3.7	5.4
CCOc1ccc(Br)cc1S(=O)(=O)Nc1nc(CN2CCOCC2)nc2sc(C)c(C)c12	1.2	0.7	0.8	16.6	30.5
COc1cccc(C(=O)N2CCN(S(=O)(=O)Cc3ccccc3)CC2)c1	1.1	0.7	0.6	41.0	29.1
Cn1nnnc1SCc1nc2ccccc2s1	0.8	1.2	0.4	64.2*	-20.4
N#CCc1nc(CSc2nc3ccccc3s2)cs1	1.2	0.7	0	97.8*	28.3
Cc1cccc(-c2csc(NC(=O)c3cnccn3)c2C(=O)OC(C)C)c1	1.3	0.5	0.7	29.6	50.5*
CCOc1ccc(S(=O)(=O)N(CCO)CCO)cc1-c1nc2c(C(C)(C)C)nn(C)c2c(=O)[nH]1	1.4	0.4	1.1	-6.7	59.3*
CCOC(=O)C1CCCN(CCCc2ccccc2)C1 (stereo not given)	1.5	0.8	0.2	79.8*	20.3
CC(=O)c1ccc(S(=O)c2ccccc2)cc1 (stereo not given)	1	1.1	0.6	43.1	-10.8
CCCCn1c(=O)n(CC(=O)Nc2ccc(C)c(Cl)c2)c(=O)c2c1ncn2Cc1ccco1	1	0.4	0.5	51.4*	61.8*
COc1cccc2c(=O)c(C(=O)O)c[nH]c12	1.1	0.7	1.2	-17.1	33.2
CCNc1nc(N)c(C(=O)c2ccc(Cl)s2)s1	1	0.5	0.2	83.4*	54.2*
O=C(N1CCN(c2ccccn2)CC1)N1c2ccccc2Sc2ccccc21	1	0.1	0.1	89.9*	88.3*
Oc1ccc2[nH]cnc2c1CN1CCCCC1	1.1	1.1	0.9	8.6	-14.6
C1CNCCOCCNCCN1	1.7	1	1	-2.0	-3.9
CCCCNC(=O)CSc1nc2ccccc2c(=O)n1Cc1ccc2c(c1)OCO2	0.8	0.6	0.2	83.6*	43.7
CC(C)(C)c1cc(C(=O)N2CCc3ccccc32)ccn1	1.2	0.5	0.3	72.3*	53.0*
COc1ccc(-c2cc(N)n(S(=O)(=O)c3c(F)c(F)c(F)c(F)c3F)n2)cc1OC	1.1	0.2	0.4	58.7*	83.0*
O=C1CCCN1CC(O)CS(=O)(=O)c1ccc(Cl)cc1 (stereo not given)	1	0.9	0.7	34.0	13.9
O=C(CSc1nnc(-c2cccnc2)n1Cc1ccccc1)N1CCOCC1	1	1.1	1.2	-15.7	-10.4
O=C(OCC(=O)N1CCCCCC1)c1n[nH]c(=O)c2ccccc12	1.1	1	0.8	17.3	-1.3
O=[N+]([O-])c1cc(C(F)(F)F)ccc1N1CCN(S(=O)(=O)c2ccc3ccccc3c2)CC1	0.8	1.1	0.4	57.5*	-14.2
SMILES	PLAP activator	CYP2C9 activ	CYP2C19 act	CYP2C19 inh	CYP2C9 inh
CC(=O)C1=C(C)NC(SCc2cccc([N+](=O)[O-])c2)=C(C#N)C1c1ccco1 (stereo not given)	0.8	0.2	0	100.0*	83.5*
CCOC(=O)CCc1c(C)nc(SCCCn2c(=O)[nH]c3ccccc32)c(C#N)c1C	0.8	0.4	0.5	46.2	64.2*
CC(C)NC(=O)Cn1nnc(-c2ccc(Cl)cc2)n1	1	1	0.8	24.9	2.9
COc1ccc(-c2c(NC(=O)c3ccco3)n(C)c3ccccc3c2=O)cc1	0.9	1.2	1.1	-6.0	-21.1
CC(C)Oc1cccc(C(=O)Nc2ccccc2N2CCOCC2)c1	0.9	0.4	0.6	37.7	58.7*
Cc1ccc(C(=O)COC(=O)CNC(=O)COc2ccccc2C)cc1C	1.1	2.4*	0.9	12.5	-144.0
Cc1cc(C)n(CC(O)COc2ccccc2C(=O)Nc2ccccc2)n1 (stereo not given)	1.4	0.1	0.1	90.7*	88.3*
O=C(CSc1nnc(-c2ccccc2)o1)N1CCc2ccccc2C1	0.9	0.9	0.9	13.1	12.0
CCCc1cc(C(N)=O)c(NC(=O)c2ccoc2C)s1	0.8	0.1	0.3	67.2*	87.9*
CSc1cc(-c2ccccc2)n(Cc2ccc(Cl)cc2Cl)c(=O)c1C#N	0.7	0.5	0.8	15.4	51.3*
CC1CCc2sc3ncnc(N4CCOCC4)c3c2C1 (stereo not given)	1.5	0.4	0	95.5*	60.7*
COCCn1c(SCC(=O)Nc2cccc(C)c2)nnc1C(C)C	0.8	1.1	0.3	68.1*	-10.0
CCOC(=O)CSc1n[nH]c(-c2cccnc2)n1	0.9	1.1	1.1	-12.9	-14.5
COCN(C#N)c1nc(OC)nc(OC)n1	1.3	1	1	-1.2	-1.5
CCC(OC(=O)c1cccs1)C(=O)NC1CCCCC1 (stereo not given)	1	0.7	0.2	75.4*	27.5
COc1cc(C2SCC(=O)N2c2nnc(C34CC5CC(CC(C5)C3)C4)s2)cc(OC)c1OC (stereo not given)	1.7	0.6	1	-3.5	41.2
CC1(C)Cc2c(c(N3CCOCC3)nc3sc4c(NN)ncnc4c23)CS1	1	0.9	1.2	-17.9	9.7
CN1C(=O)CSc2ccc(NC(=O)Nc3ccccn3)cc21	0.7	1.1	1	-0.5	-9.2
Cc1c(NC(=O)CSC2=C(C#N)C(c3ccccc3F)CC(=O)N2)c(=O)n(-c2ccccc2)n1C (stereo not given)	1.3	1.1	1	-0.6	-8.9
COc1ccc(NC(=O)C2CCC(CNc3c(N4CCC(C)CC4)c(=O)c3=O)CC2)cc1OC (stereo not given)	8.4	0.6	0.9	12.6	41.7
CC1CCc2c(sc3ncnc(N4CCOCC4)c23)C1 (stereo not given)	1.1	0.9	0.5	46.8	12.9
CCN(CC)C(=O)C1CCN(S(=O)(=O)c2ccc(C3CNC(=O)C3)cc2)CC1 (stereo not given)	1.1	0.8	1	2.9	18.2
O=C(Nc1cccc(Cl)c1)N(CCCN1CCOCC1)Cc1ccccc1F	1.5	0.3	0.7	27.7	65.0*
COCC(=O)Nc1ccccc1C(=O)Nc1ccc(OC)cc1	1	0.5	0.7	26.9	49.6
CC1=C(C#N)C(c2cccnc2)C2=C(CC(C)(C)CC2=O)N1 (stereo not given)	0.9	0.7	0.8	24.0	28.7
CC1CN(C2CCN(C(=O)COc3ccc(Cl)cc3)CC2)CC(C)O1 (stereo not given)	1.2	1	0.9	8.8	2.8
O=c1nc(N2CCOCC2)ccn1-c1nc(-c2ccccc2)oc1-c1ccccc1	1.4	0.5	1.1	-5.0	54.7*
Cc1csc(C(=O)O)c1-n1cccc1	1	0.8	0.9	5.5	15.7
CCC(C)[C@H](NC(=O)NCC1CCCO1)C(=O)OC (stereo not given in full)	1.1	1.1	1.1	-14.3	-12.4

Screens as filed in PubChem BioAssay.
